High-throughput results (PubChem BioAssay)
Rows were chosen to be rich in hits. Some 10% of all compounds tested hit in one or more screens of this group.
LMNA splice mod – LMNA splicing modulation | hit rate 0.01% among 200,000 | HeLa LMNA splicing GFP/RFP minigene ratio, 48 h | AID 1487 | Potency, µM (highest dose often 46.1 µM), without a hit: at the highest dose ratio change, negative = inhibition, usual class: inhibitors; active = well fitted inhibition curve with a large enough effect in the signal ratio, with a control signal flat, not every such curve was filed as active; inconclusive = small, poorly fitted or top-dose-only effect, or effect the other way, or a change in a side signal; the % refers to the signal ratio; also: potency is read from the fitted curve at half-maximal effect
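Read-out is the ratio of GFP to DsRed2 object intensity, acquired by 488 nm laser-scanning cytometry on HeLa lamin A-EGFP minigene reporter cells. Compound incubation 48 hrs at 37 °C in Opti-MEM with 2% FBS; DMSO 0.5% final.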
ALDH1A1 block – inhibitors of human aldehyde dehydrogenase 1A1. hit rate 7.3% among 220,000. Purified ALDH1A1, NADH fluorescence, propionaldehyde substrate. Potency, µM (doses to about 75.3 µM), without a hit: at the highest dose activity, negative = inhibition, usual class: inhibitors. P00352;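 also: potency is read from the fitted curve at half-maximal effect; plate controls were no enzyme wells and a reference inhibitor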
Target sequence (P00352 whole entry, looked up): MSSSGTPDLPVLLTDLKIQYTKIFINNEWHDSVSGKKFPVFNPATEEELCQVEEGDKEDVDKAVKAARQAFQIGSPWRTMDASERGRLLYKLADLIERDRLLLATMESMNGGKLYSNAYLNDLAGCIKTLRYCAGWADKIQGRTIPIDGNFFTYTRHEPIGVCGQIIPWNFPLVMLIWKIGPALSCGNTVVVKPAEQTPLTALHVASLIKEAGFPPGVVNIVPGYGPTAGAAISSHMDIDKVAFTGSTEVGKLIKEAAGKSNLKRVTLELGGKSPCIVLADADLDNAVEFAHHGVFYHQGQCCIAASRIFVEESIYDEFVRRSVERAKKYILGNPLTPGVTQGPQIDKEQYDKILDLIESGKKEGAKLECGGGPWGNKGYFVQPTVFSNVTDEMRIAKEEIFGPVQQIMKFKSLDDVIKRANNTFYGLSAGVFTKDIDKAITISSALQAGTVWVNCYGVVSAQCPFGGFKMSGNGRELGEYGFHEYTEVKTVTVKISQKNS
PNC assembly inh – inhibitors of perinucleolar compartment assembly. activity change (PNC), negative = inhibition, % at 10 µM. AID 2417. PC3M PTB-GFP, PNC prevalence imaging, 16 h; hits give low values. hit rate 3.1% among 140,000;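 active = readout at or below -70, meaning at least 70% loss of cells showing the perinucleolar compartment, a nuclear body marking cancer cells; inconclusive = readout between -30 and a set limit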;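 also: plate controls were DMSO wells for no effect and camptothecin positive control wells for full effect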
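Read-out is percentage of cells bearing a perinucleolar compartment, from automated 20x imaging of fixed, Hoechst-stained PC3M PTB-GFP cells. Cells were seeded 4 h, then exposed 16 h to compound (23 nl of library stock) in duplicate plates.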
KinaseGlo FLuc – Kinase-Glo luciferase inhibition (counter-screen); Q27757; Potency, µM (series often up to 38.3 µM), for inactives: top-dose activity change, negative = inhibition, usual class: inhibitors; hit rate 0.28% among 200,000; Kinase-Glo luciferase, ATP luminescence, 8 min; AID 1379; active = well fitted inhibition curve with a large enough effect; inconclusive = small, poorly fitted or top-dose-only effect; also: potency is read from the fitted curve at half-maximal effect; nearly all actives have a fitted effect of over 60% in size
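Compounds were added to a substrate mix at pH 7.2 (50 mM imidazole, 10 uM ATP, within the enzyme's linear range), followed by Kinase-Glo detection reagent; luminescence was measured after 8 minutes at ambient temperature.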
HPGD block – inhibitors of human 15-hydroxyprostaglandin dehydrogenase (HPGD). AID 894. purified HPGD, NADH fluorescence kinetic, PGE2 substrate. Potency, µM, for the others: top-dose activity change, negative = inhibition, usual class: inhibitors. hit rate 4.3% among 150,000; also: potency is read from the fitted curve at half-maximal effect
Target sequence (P15428 whole entry, looked up): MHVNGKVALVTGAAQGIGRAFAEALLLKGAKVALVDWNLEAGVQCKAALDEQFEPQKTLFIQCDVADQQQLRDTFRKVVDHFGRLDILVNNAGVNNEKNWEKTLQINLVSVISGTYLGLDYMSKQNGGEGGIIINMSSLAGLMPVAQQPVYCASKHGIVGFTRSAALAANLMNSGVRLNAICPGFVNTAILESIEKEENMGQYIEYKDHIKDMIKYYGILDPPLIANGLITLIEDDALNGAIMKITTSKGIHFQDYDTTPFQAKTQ
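20 nM HPGD preincubated 15 min at room temperature with compound in 50 mM Tris-HCl pH 8, 0.01% Tween 20. Started with 1 mM NAD+ and 30 uM prostaglandin E2; NADH fluorescence (360/450 nm) read 5 times over 30-s intervals, last minus first.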
* marks the source's active call; other numbers are inactive results; ? = inconclusive; / = no result given; ! = a repeat was not active; [ ] = another dose, or the depositor's remark. Unless noted, calls follow the shape of the dose curve; as a rule, active = well fitted inhibition curve with a large enough effect (not every such curve was filed as active); inconclusive = small, poorly fitted or top-dose-only effect, or another doubt; inactive = no such curve, though single readings can be large or run the other way. Unless noted, % is scaled to controls: 0 for no effect and ±100 for the full control effect.

SMILES	LMNA splice mod	ALDH1A1 block	PNC assembly inh	KinaseGlo FLuc	HPGD block
NC(Cc1ccccc1)(C(=O)O)C(=O)O	/	11.5%[13.5 µM]	/	-0.6%[7.66 µM]	-2.7%
O=C(c1ccccc1)c1coc2c1C(=O)c1ccccc1C2=O	?	20µM*	/	-2.0%	/
C#CCOCCOCCOCCNc1nc(N2CCN(C(=O)[C@H]([C@@H](C)CC)n3cc([C@@H](N)CC(C)C)nn3)CC2)nc(N2CCN(C(=O)[C@H](CCCCN)n3cc([C@@H](N)C(C)CC)nn3)CC2)n1 (some centres undefined)	/	-2.3%	/	/	/
O=C1C(=O)N(C2CCNCC2)CCN1Cc1ccccc1	-7.9%[46 µM]	/	/	/	/
Cc1ncoc1C(=O)N1CCCC(C(=O)c2cccc(C(F)(F)F)c2)C1 (centres undefined)	?	-5.5%	/	4.4%	/
Cc1cccc(N2CCC(N3CCN(C4CCCCC4)C(CCO)C3)CC2)c1C (centres undefined)	10.2%[46 µM]	3.55µM*	/	-3.2%	/
CCCCCCCCCCCC1=C(O)C(=O)C=C(O)C1=O	/	23.8µM*	/	0.4%	14.1µM*!
Cc1ccccc1N1C(=O)c2cc(S(N)(=O)=O)c(Cl)cc2NC1C (centres undefined)	-18.8%	?	/	-1.1%	?
CC(Oc1ccccc1Cl)C(=O)/C=C/N(C)C (centres undefined)	-3.7%	-3.0%	-15.8	-1.0%	14.1µM*
N#Cc1cccc(NC(=O)CN2NS(=O)(=O)c3ccccc3C2=O)c1	-0.3%	-10.9%	44.9	-2.0%	15.8µM*
CN(Cc1ccccc1)c1ncc(C=O)s1	/	7.08µM*	/	2.8%	/
CCn1c(SCC(=O)N/N=C/C(C)=C/c2ccco2)nnc1-c1ccccc1	0.2%	20µM*	-12.7	1.2%	-13.4%
C/C=C/C1=CC2=CC(=O)C(C)(OC(=O)c3c(C)cc(O)cc3O)C(=O)C2=CO1 (centres undefined)	/	?	/	-2.2%	-5.4%
COc1ccc(C(=O)N2CCCCC2)cc1S(=O)(=O)Nc1ccccc1	1.6%	?	-29.5	-2.9%	-9.6%
CCC(CC)C(=O)Nc1nnc(SCC(=O)N2CCN(c3ccccc3OC)CC2)s1	-1.3%	12.6µM*	-2.9	-1.7%	-11.5%
CN=c1scc(-c2ccco2)n1/N=C/c1ccc(O)c(O)c1	21.6%[46 µM]	28.2µM*	/	-7.6%	/
COc1ccc(C2=NN(C(C#N)c3ccc(OC)c(OC)c3)C(c3ccccc3)C2)cc1 (centres undefined)	-8.3%	17.8µM*	7.1	-5.4%	-29.3%
CCCn1c2c(c(O)c(C(=O)Nc3ncccc3O)c1=O)CCCC2	?	5.62µM*	?	/	/
COc1ccccc1N1CCN(C(CNS(=O)(=O)c2ccccc2)c2cccnc2)CC1 (centres undefined)	5.7%	20µM*	31.5	14.8%	-3.0%
COc1cccc(OC)c1-c1nn2c(-c3cc(-c4ccccc4)n[nH]3)nnc2s1	?	6.1%	14.9	0.1%	12.6µM*
O=S(NCc1ccco1)C12CC3CC(CC(C3)C1)C2 (centres undefined)	0.8%	?	-100.0*	4.8%	?
COc1ccc(NC(=O)CSc2nnc(CNC(=O)c3ccco3)n2-c2ccccc2OC)cc1	-6.2%	?	-17.2	-6.3%	-10.1%
CCS(=O)(=O)N1CC(=O)N(c2cc(Cl)ccc2C)C(C)(C(=O)NC2CCCCCC2)C1 (centres undefined)	2.8%[46 µM]	/	/	/	/
CCc1nnc2sc(-c3cc(-c4ccccc4)nc4ccccc34)nn12	2.7%	-10.8%	-11.2	3.0%	-26.6%
CC(C)n1nnnc1SCC(=O)c1ccc2c(c1)OCCO2	5.0%	?	19.1	0.3%	-14.9%
SMILES	LMNA splice mod	ALDH1A1 block	PNC assembly inh	KinaseGlo FLuc	HPGD block
Cc1cc(OCc2ccc(C(=O)n3cccn3)o2)ccc1Cl	-3.3%	-0.3%	-118.9*	-0.7%	31.6µM*
N#C/C(=N/Nc1ccc(S(=O)(=O)N2CCOCC2)cc1)C(N)=O	8.1%[9.22 µM]	-4.8%	/	-3.4%	/
Cn1c(C2=C(O)CN(c3ccccc3)C2=N)nc2ccccc21	11.1%[46 µM]	4.7%	/	-2.2%	/
CN1CCN(c2ncc3nc(-c4cccs4)c(=O)n(CCc4ccccc4)c3n2)CC1	7.0%	?	/	/	/
CNc1nc(-c2ccccc2)[n+](-c2ccc(C)cc2)s1	?	2.51µM*	38.7	/	/
CC(C)c1nc(SCC(=O)Nc2nc3c(s2)CCCC3)c2ccccc2n1	?	-4.9%	?	4.3%	?
Cc1ccc(-n2c(C)cc(C3N=C(N)Nc4nc5ccccc5n43)c2C)c(C)c1 (centres undefined)	-10.0%	12.6µM*	14.4	-1.6%	-6.3%
CCN(CC)c1nc2n(c(=S)n1)CCS2	1.1%	9.3%	-88.1*	-3.6%	-12.7%
CCCn1c2c(c(O)c(C(=O)Nc3ccc(OC)cc3)c1=O)CCCC2	0.4%	?	-27.4	-1.8%	?
O=C(NCc1ccco1)/C(=C/c1ccco1)NC(=O)c1ccc(Br)o1	-10.6%	?	1.4	2.3%	-11.8%
CCOC(=O)Cn1c(=NC(=O)C2COc3ccccc3O2)sc2cc(S(N)(=O)=O)ccc21 (centres undefined)	-2.0%	?	-134.0*	-1.2%	-18.3%
N#Cc1c(Nc2ccc(F)cc2)sc(C(=O)c2ccccc2)c1N	-15.4%	?	?	0.8%	?
CCOc1cc(CNC(=O)c2ccc(C)c(NC(=O)c3nsc4ccccc34)c2)ccc1OC	5.8%[46 µM]	/	/	/	/
CCCC[C@@H]1C[C@H]1C(NC(=O)c1cccs1)c1ccc(C(F)(F)F)cc1 (some centres undefined)	/	-14.0%	/	-3.9%	-25.6%
COc1cc2c(cc1NC(=O)c1ccc(C(C)(C)C)cc1)CCCC2	?	?	9.8	-7.4%	?
CCc1c(O)cc2n(c1=O)-c1ccc(Cl)cc1C2(C)C	?	28.2µM*	-23.0	0.0%	-7.6%
O=c1c(Cl)c(N2CCN(c3ccccc3)CC2)cnn1C12CC3CC(CC(C3)C1)C2	-13.3%	10µM*	?	-1.1%	-5.4%
CCCCC(=O)N(Cc1ccc(-c2ccccc2-c2nn[nH]n2)cc1)C(C(=O)O)C(C)C (centres undefined)	?	6.5%	/	-5.9%	-8.5%
Cn1ncc(C(N)=O)c1NC(=S)NC(=O)c1ccc(Br)o1	1.6%[46 µM]	7.94µM*	/	1.6%	/
CCc1ccccc1NC(=O)Cn1c(=O)oc2ccccc21	-5.6%[46 µM]	/	/	/	/
COc1cc(/C=N/NS(=O)(=O)c2ccc(C(C)(C)C)cc2)cc([N+](=O)[O-])c1O	/	7.94µM*	/	/	/
NC(=O)CCn1c2ccccc2c2ccccc21	/	-2.7%	/	-0.6%	/
O=C(c1ccc(COc2ccc(Cl)cc2)cc1)N1CCCCC1	4.8%[46 µM]	28.2µM*	/	-2.6%	/
O=C(NC1CC(=O)N(c2cccc(F)c2)C1)C(c1ccccc1)c1ccccc1 (centres undefined)	2.0%[46 µM]	/	/	/	/
O=C1CC(N2CCN(c3nc4ccccc4s3)CC2)C(=O)N1Cc1cccs1 (centres undefined)	?	22.4µM*	?	3.6%	-1.8%
CC1(C)O[C@@H]2C[C@H]3[C@H]4C[C@H](F)C5=CC(=O)C=C[C@@]5(C)[C@@H]4[C@H](O)C[C@]3(C)[C@]2(C(=O)CO)O1	?	-6.0%[20.9 µM]	/	-0.1%[17.1 µM]	-3.8%
CCOC(=O)c1c(NC(=S)Nc2ccc(Cl)cc2)sc(C)c1C	-0.7%	-3.9%	-6.9	19.0%	-5.8%
Cc1ccccc1OCc1nc(-c2ccc(NC(=O)c3ccco3)cc2)no1	-12.8%	-2.8%	-100.0*	-18.7%	?
O=C(C1=COCCO1)N1CCN(C(c2ccccc2)c2ccccc2)CC1	5.4%	8.91µM*	14.0	1.2%	-17.2%
